# aSyn UTR act: Activators via SNCA 5'UTR binding, MLPCN; alpha-synuclein 5'UTR reporter, activators screen; activity score, % (tested at 7.5 µM), hits read low; 300,000 compounds, 7.1% hits; AID 1814, 2009; in the data active = activity score below about -60%
# A number is an active result; i = inactive. The list is a sample of the results.
SMILES,aSyn UTR act
CCOc1ccc2[nH]c(C(=O)N/N=C/c3ccc(OC)cc3)cc2c1,i
C/C(=N\NC(=O)c1sccc1C)c1ccncc1,-108.3
O=C(Nc1cccnc1Cl)c1cc(-c2ccco2)on1,-80.3
Cc1ccc2nsnc2c1NC(=O)c1ccc([N+](=O)[O-])o1,-173
COc1ccc(/C=C2\SC(=S)N(CCCC(=O)N3CCOCC3)C2=O)cc1,i
COc1ccc2c(c1OC)C(=O)OC2Nc1nc(-c2ccc(-c3ccccc3)cc2)cs1 (stereo not drawn),-233
Oc1ccc(O)c(-c2cnns2)c1,-71
COc1cc(Cl)ccc1OCc1cc(C(=O)NC(C)Cc2cnccn2)no1 (stereo not drawn),-145
O=C(Nc1ccc(Cl)cc1)Nc1ccccn1,-167
CC1CCN(c2ccc(-c3ccc(NC(=O)C(F)(F)F)cc3)nn2)CC1,i
CCOc1cccc(-c2cc(C(=O)NN)[nH]n2)c1,-63.6
Cc1cccc(CS(=O)(=O)c2ncc(Cl)c(C(=O)NCc3ccccc3)n2)c1,i
CCCNC(=O)c1oc2ccc3c(c2c1C)C=CC(C)(C)O3,-90
Cc1ccc(C)n1-c1ccc(C(=O)Nc2ccccc2)cc1,-81.7
Cn1cc(/C=N/n2cnc3scc(-c4ccccc4)c3c2=O)c2ccccc21,i
CCCCN(CCCC)S(=O)(=O)c1ccc(C(=O)Nc2nnc(COC)o2)cc1,i
Cc1cc(N2CCN(Cc3cn(C)nc3-c3ccccc3F)CC2)cc(C)n1,i
CC(=O)c1ccc(NC(=O)CSc2nc(N)c3cc4c(nc3n2)CCCC4)cc1,-79
COc1ccccc1OCC(=O)N/N=C1\CCc2ccccc21,-143.3
C/C(NC(=O)c1ccccc1)=C1/C(=O)CC2C1C2(C)C (stereo not drawn),-99
Cc1nc2cc(-c3cccs3)[nH]n2c(=O)c1C,-108
CCOc1ccc(OCc2ccc(C(=O)O)o2)cc1,-87
COc1ccc2c(=O)c3ccccc3oc2c1,-146.8
CC(Cc1cccs1)NC(=O)c1cccs1 (stereo not drawn),-80
CCC(C)c1ccc(NC(=O)C/C(C)=N/NC(=O)c2cnccn2)cc1 (stereo not drawn),-62.8
SMILES,aSyn UTR act
CCCNC(=O)c1noc2c1CCc1ccccc1-2,-119
c1ccc2oc(NC3=NCN(C4CCCCC4)CN3)nc2c1,-174
COCCN1CCN(C(=O)c2cc(COc3ccc(Cl)cc3OC)on2)CC1,-120
Cc1cc2nc(/C(C#N)=C/c3ccncc3)[nH]c2cc1C,-61.7
O=C(COC(=O)/C=C/c1ccccc1Cl)NCCNC(=O)COC(=O)/C=C/c1ccccc1Cl,-63.0
O=C(O)c1ccc(N=NN2CCCCC2)cc1,-85
CC(=O)c1cccc(OCc2cc(C(=O)N3C[C@@H](C)O[C@@H](C)C3)no2)c1,-75
O=C(N/N=C/c1ccccc1O)NC12CC3CC(CC(C3)C1)C2,-168
O=C(Nc1ccccc1)N(O)c1ccc(Cl)cc1,-122
CN(/N=C/c1ccc(N(C)C)cc1)C1=NS(=O)(=O)c2ccccc21,-97
O=[N+]([O-])c1ccc(N2CCN(c3ccccc3)CC2)nc1,-76
CCn1c(-c2cc(-c3ccc(OC(C)C)cc3)nc3ccccc23)n[nH]c1=S,-104
Cn1c(-c2ccc(C=O)s2)nc2ccccc21,-123
CCC1(c2ccc(Cl)cc2)NC(=S)N(c2ccc(C)c(C)c2)N1 (stereo not drawn),-67
CCOc1ccc(C(=O)c2cc([N+](=O)[O-])ccc2N2CCOCC2)cc1,i
Cc1cc2nn(-c3cccc4ccccc34)nc2cc1N,-179.9
CNC(=O)c1[nH]nc2c1CCc1cc(OC)ccc1-2,-105.3
Nc1nnnn1/N=C/C(Br)=C/c1ccccc1,-250.6
CCCOc1ccc(/C(O)=C2/C(=O)C(=O)N(CCCn3ccnc3)C2c2ccco2)cc1 (stereo not drawn),-68
Cc1sc(NC(=O)CS(=O)(=O)c2ccccc2)c(C#N)c1C,-87
CCC(C)N1CC(O)=C(c2nc3ccccc3[nH]2)C1=N (stereo not drawn),-79.6
COc1ccc(N2Cc3ccc(OC)c(OC)c3C2=O)cc1,-224
CN1CCN(C(=O)c2cccc(COc3cc(Cl)ccc3Cl)c2)CC1,-164
CCC1CCCCN1c1nc(-c2cccc(OC)c2O)nc2ccccc12 (stereo not drawn),-98
c1coc(C2Nc3ccccc3-c3nc4ccccc4n32)c1 (stereo not drawn),-93
SMILES,aSyn UTR act
O=C1C=C(N2CCCCCC2)C(=O)N1c1ccc(Cl)cc1,-171
Cc1ccc(C)c(NC(=S)c2ccccn2)c1,-114
Fc1ccc(CSc2nc3ncccc3[nH]2)cc1,-104.7
Cc1ccc(NC(=O)Nc2ncnc3nc[nH]c23)cc1,-106
Cc1ccc(NC(=O)C(C)SCc2ccccc2)cc1 (stereo not drawn),-87
C/C(CC(=O)Nc1ccc2c(c1)OCCO2)=N\NC(=O)c1ccccn1,-142.5
CN(C)c1ccc(NC(=S)NC(=O)/C=C/c2ccc(Cl)cc2)cc1,-218.6
O=C(c1cc(COc2ccc(F)cc2F)on1)N1CCSCC1,-117
COc1ccc([C@H]2CC(=O)c3c(O)cc(O)cc3O2)cc1O,-93
Cc1ccc(C)n1-c1cccc(NC(=O)c2ccccc2)c1,-72.7
COc1ccccc1C(=O)Nc1ccc(N2CCCCC2)cc1,-66
C(=C\n1nnc2ccccc21)/c1ccc[nH]1,-72
CS(=O)(=O)c1ccccc1C(=O)Nc1ccc(-c2nc3ccccc3o2)cc1,-185
O=C(/C=C\c1ccco1)Nc1nc(-c2ccccc2)cs1,-121
NNc1nc2c(F)cccc2s1,-280.7
O=C(Nc1cccnc1)c1cc2cc(Br)ccc2o1,-116
CS(=O)(=O)c1nc(-c2cccs2)cc(C(F)(F)F)n1,-90
CCOC(=O)c1cnc(-n2nc(C)cc2C)nc1NNc1ncc(-c2ccccc2)cn1,i
Oc1ccc(-c2nc3ccccc3s2)c(O)c1,-145.4
CCn1c(C)nc2cc(C(=O)NNC(=S)Nc3ccccc3Cl)ccc21,-110
CC1CCCN(c2ncnc3c2cnn3-c2ccc(Cl)cc2)C1 (stereo not drawn),i
CCOC(=O)c1ccc(-c2ccc(CO)o2)cc1,-132
CC(=O)N1CCN(c2ccc(NC(=O)c3cccc(C)c3)cc2)CC1,-73
CC(=O)Nc1ccc(-c2cn3ccsc3n2)cc1,-71.3
O=C(COc1ccccc1C(=O)c1cnn(-c2ccccc2)c1)Nc1ccc2ccccc2c1,-136.2
SMILES,aSyn UTR act
O=C(NCc1cccnc1)c1cc(-c2ccco2)on1,-72
Cc1ccc2nc(NNC(=O)c3ccc(S(=O)(=O)N4CCc5ccccc5C4)cc3)sc2c1,i
O=C(Nc1cccs1)Nc1ccc(F)cc1F,-119
c1ccc(CCc2nc(-c3cccnc3)no2)cc1,-90
CNC(=S)Nc1cccc(-c2cnc3ccccc3n2)c1,-144
Cc1cccc(NCc2ccc(Br)cc2)n1,-66
CC(=O)n1nc(-c2ccc(C)cc2)nc1NCc1ccco1,-161
CCOC(=O)c1sc(=NC(=O)c2ccc(OC)c(OC)c2)n(C)c1C,-68.9
CCOC(=O)/C(=C\c1cccnc1)C(=O)c1cc(C(C)=O)c(Nc2ccccc2)s1,i
O=C(CSCc1ccccc1)N1CCN(c2ccccc2)CC1,-103
CN(C)c1ccc(CNc2nc3ccccc3s2)cc1,i
CC(C)(C)c1ccc(C(=O)Nc2ccc(CC(=O)O)cc2)o1,i
COc1ccc(Nc2ncccc2C(=O)O)cc1,-77
Cc1cccc(N2CCN(C(=O)CN3C(=O)C4CC=CCC4C3=O)CC2)c1C (stereo not drawn),-113.3
COc1ccc(Cc2[nH]n3c(=O)cc(C(C)C)nc3c2-c2ccccc2)cc1,i
CN(C)c1ccc(C(=O)c2ccc(N(C)C)c3ccccc23)cc1,i
O=C(CCN1C(=O)/C(=C/c2ccccc2Cl)SC1=S)N1CCCC1,-115
NC(=O)c1sc2nc(-c3cccnc3)ccc2c1N,-102
CC(=O)c1cccc(Nc2nc(-c3cccc([N+](=O)[O-])c3)cs2)c1,-222

# Assay outcomes (PubChem)
